Inconclusive results are not listed. A call without a number means that no potency is given here. Active and inactive are the calls of the source. The call rests on the fitted dose curve.
Test: qHTS assay to identify small molecule antagonists of the estrogen receptor alpha (ER-alpha) signaling pathway - cell viability counter screen (AID 743074);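 further: HEK293 cells carrying ER-alpha-UAS-bla reporter stimulated with 17beta-estradiol; nearly all actives have a fitted effect of over 45% in size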
Details: ERalpha-bla HEK293 viability, CellTiter-Glo luminescence, 18 h; series mostly up to 69.4 µM

Compound | Potency
CCCCOC(=O)CCC(=O)OCCCC | inactive
CCOC(=O)C1OC1(C)c1ccccc1 (stereo unspecified) | inactive
O=C1CC[C@@]2(O)[C@H]3Cc4ccc(O)c5c4[C@@]2(CCN3CC2CC2)[C@H]1O5 | inactive
O=S(=O)(c1ccccc1)c1ccccc1 | inactive
CCCCCl | inactive
CC[N+]1(C)CCCC(OC(=O)C(O)(c2ccccc2)c2ccccc2)C1 (stereo unspecified) | inactive
CCCCCCCCP(=O)(O)O | inactive
O=C(O)c1cc(Cl)ccc1Cl | inactive
Cc1ccccc1 | inactive
C[C@]12C=CC3=C4CCC(=O)C=C4CC[C@H]3[C@@H]1CC[C@@H]2O | inactive
Nc1ccccc1C(=O)OCCc1ccccc1 | inactive
O=C(N[C@H]1CN2CCC1CC2)c1ccc2c(c1)OCCO2 | inactive
CC(C)CCON=O | inactive
N#CC1(N=NC2(C#N)CCCCC2)CCCCC1 | inactive
O=C(N/N=C/c1ccc([N+](=O)[O-])o1)c1cc([N+](=O)[O-])cc([N+](=O)[O-])c1O | inactive
CCCN(CCOc1c(Cl)cc(Cl)cc1Cl)C(=O)n1ccnc1 | inactive
CC(Oc1cccc(Cl)c1)C(=O)O (stereo unspecified) | inactive
CC(Cl)C(=O)O (stereo unspecified) | inactive

Compound | Potency
O=[N+]([O-])/C=C/c1ccccc1 | inactive
C[N+](C)(C)CCOC(=O)C(O)(c1ccccc1)c1ccccc1 | inactive
C=CCc1ccc(OC(=O)Cc2ccccc2)c(OC)c1 | inactive
CCc1cnc(C2=NC(C)(C(C)C)C(=O)N2)c(C(=O)O)c1 (stereo unspecified) | inactive
FC(F)OC(F)(F)C(F)Cl (stereo unspecified) | inactive
ClCc1ccccc1Cl | inactive
OCCCl | inactive
C=CCSSCC=C | inactive
COc1ccccc1N1CCNCC1 | inactive
O=C(NCNC(=O)NC1C(=O)NC(=O)N1CO)NC1C(=O)NC(=O)N1CO (stereo unspecified) | inactive
Clc1ccc(Cl)c(Cl)c1 | inactive
CC(=O)NNc1ccccc1 | inactive
COc1ccc2c(c1OC)C(=O)O[C@H]2[C@@H]1c2cc3c(cc2CCN1C)OCO3 | inactive
CC(C)(C#N)C(C)(C)C#N | inactive
Cc1ccc(N)c(C)c1 | inactive
CCCC[P+](CC)(CCCC)CCCC (tested in a mixture with another compound) | inactive
O=C(O)C(Cl)(Cl)Br | inactive
C[Si](Cn1cncn1)(c1ccc(F)cc1)c1ccc(F)cc1 | inactive

Source: PubChem BioAssay (Tox21)
